Laboratory results as given in the supplement of paper PMC10849652.
Of roughly 7,900 targets only a part is listed; those with a hit were picked by preference. About 0.6% of all pairs of compound and target were hits. Unmarked numbers belong to inactive results.

Assays:
Assay in all cases: log2 fold change, soluble protein after heating vs DMSO (PISA); higher = thermal stabilisation; K562 cells, 10 uM, 30 min; active = over 0.2 and 3.5 SD of the protein, either way, in both replicates (recomputed)
IRAK-1-4 Inhibitor I = compound: C1COCCN1CCN2C3=CC=CC=C3N=C2NC(=O)C4=CC(=CC=C4)[N+](=O)[O-] [IRAK-1-4 Inhibitor I]
In short: (§1)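 Aliquots of K562 cells (2×10^6 cells/mL) treated with 10 μM compound for 30 min were heated for 3 min over 48°C-58°C. After pooling and extraction in PBS with 0.5% NP-40 at 4°C, soluble protein from a 21,000xg, 90 min spin was quantified by TMTpro 16plex LC-MS/MS with channel sums equalised. Thermal stability is expressed against control samples, from duplicates, as a log2 fold change.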

ibrutinib = compound: C=CC(=O)N1CCC[C@@H](n2nc(-c3ccc(Oc4ccccc4)cc3)c3c(N)ncnc32)C1 [ibrutinib]
In short: as §1

[1] = compound: CC(=O)c1cnc2ccc(-c3cc(Cl)c(O)c(Cl)c3)nc2c1N[C@H]1CC[C@H](CN(C)C)CC1
In short: as §1

ralimetinib = compound: CC(C)(C)Cn1c(N)nc2ccc(-c3[nH]c(C(C)(C)C)nc3-c3ccc(F)cc3)nc21 [ralimetinib]
In short: as §1

[2] = compound: CC(C)(O)CC(=O)NCCn1ccc2ncnc(Nc3ccc(Oc4cccc(C(F)(F)F)c4)c(Cl)c3)c21
In short: as §1

[3] = compound: CC(C)C1=C2N=C(C=C(N2N=C1)NCC3=CC=CC=C3)NCCCCCCN
In short: as §1

[4] = compound: CC(C)C[C@@H](C=O)NC(=O)[C@H](CC(C)C)NC(=O)[C@H](CC(C)C)NC(=O)OCc1ccccc1
In short: as §1

pinometostat = compound: CC(C)N(C[C@H]1O[C@@H](n2cnc3c(N)ncnc32)[C@H](O)[C@@H]1O)[C@H]1C[C@@H](CCc2nc3cc(C(C)(C)C)ccc3[nH]2)C1 [pinometostat]
In short: as §1

[5] = compound: CC1=C(C(CC(=O)N1)C2=CC=C(C=C2)C(F)(F)F)C(=O)NC3=C(C=C4C(=C3)C=NN4)F
In short: as §1

[6] = compound: CC1=C(C2=C(C=C1)C(=O)C3=CC=CC=C3N2CCCN)C
In short: as §1

Sequence of UniProt Q08752 (Q08752 whole entry, looked up): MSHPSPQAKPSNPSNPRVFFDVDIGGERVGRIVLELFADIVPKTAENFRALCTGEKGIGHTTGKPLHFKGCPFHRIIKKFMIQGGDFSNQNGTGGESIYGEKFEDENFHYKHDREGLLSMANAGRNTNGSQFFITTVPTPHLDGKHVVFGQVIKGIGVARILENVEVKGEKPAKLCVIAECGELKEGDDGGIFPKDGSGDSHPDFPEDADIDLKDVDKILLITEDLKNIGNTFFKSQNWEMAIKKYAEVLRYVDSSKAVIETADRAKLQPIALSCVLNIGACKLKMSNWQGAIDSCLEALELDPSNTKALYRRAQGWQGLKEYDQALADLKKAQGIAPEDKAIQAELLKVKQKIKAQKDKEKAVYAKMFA
Sequence of UniProt Q14442 (Q14442 whole entry, looked up): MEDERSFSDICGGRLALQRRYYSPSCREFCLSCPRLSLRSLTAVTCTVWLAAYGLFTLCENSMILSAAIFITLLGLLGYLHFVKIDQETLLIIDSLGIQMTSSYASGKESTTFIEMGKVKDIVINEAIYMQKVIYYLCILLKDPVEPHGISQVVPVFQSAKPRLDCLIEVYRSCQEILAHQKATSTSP
Sequence of UniProt Q9H0R6 (Q9H0R6 whole entry, looked up): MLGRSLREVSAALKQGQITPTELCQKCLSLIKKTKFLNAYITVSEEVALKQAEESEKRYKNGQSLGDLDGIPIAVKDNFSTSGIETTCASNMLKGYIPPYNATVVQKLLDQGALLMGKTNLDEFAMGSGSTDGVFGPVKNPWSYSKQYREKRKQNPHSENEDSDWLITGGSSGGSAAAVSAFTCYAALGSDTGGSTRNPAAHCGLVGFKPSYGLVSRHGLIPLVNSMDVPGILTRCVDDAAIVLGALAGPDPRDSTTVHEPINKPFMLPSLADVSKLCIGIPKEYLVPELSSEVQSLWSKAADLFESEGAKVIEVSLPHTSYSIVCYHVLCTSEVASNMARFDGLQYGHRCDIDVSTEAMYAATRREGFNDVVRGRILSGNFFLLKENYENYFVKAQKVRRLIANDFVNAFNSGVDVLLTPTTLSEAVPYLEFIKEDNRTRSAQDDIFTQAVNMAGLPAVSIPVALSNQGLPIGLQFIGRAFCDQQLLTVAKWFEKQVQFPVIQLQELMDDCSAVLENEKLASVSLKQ
Sequence of UniProt P07205 (P07205 whole entry, looked up): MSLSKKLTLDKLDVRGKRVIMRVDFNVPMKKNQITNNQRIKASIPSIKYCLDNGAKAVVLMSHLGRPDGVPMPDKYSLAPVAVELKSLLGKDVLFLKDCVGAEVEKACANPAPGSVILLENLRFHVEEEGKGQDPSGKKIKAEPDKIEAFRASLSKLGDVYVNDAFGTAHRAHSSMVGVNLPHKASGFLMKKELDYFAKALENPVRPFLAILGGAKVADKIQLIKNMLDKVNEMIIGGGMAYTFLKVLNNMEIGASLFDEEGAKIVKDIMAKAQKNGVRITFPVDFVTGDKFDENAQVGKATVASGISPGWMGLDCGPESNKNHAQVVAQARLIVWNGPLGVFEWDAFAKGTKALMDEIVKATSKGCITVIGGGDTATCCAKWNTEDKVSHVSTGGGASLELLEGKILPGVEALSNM
Sequence of UniProt Q15004 (Q15004 whole entry, looked up): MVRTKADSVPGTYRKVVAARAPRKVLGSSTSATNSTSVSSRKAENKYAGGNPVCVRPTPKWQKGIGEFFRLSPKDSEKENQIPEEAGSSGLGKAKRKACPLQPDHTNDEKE
Sequence of UniProt Q12974 (Q12974 whole entry, looked up): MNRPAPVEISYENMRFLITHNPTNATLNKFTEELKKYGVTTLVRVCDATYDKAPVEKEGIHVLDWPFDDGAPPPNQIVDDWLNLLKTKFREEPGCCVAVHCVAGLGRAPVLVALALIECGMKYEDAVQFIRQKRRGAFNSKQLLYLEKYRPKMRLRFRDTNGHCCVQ
Sequence of UniProt Q8TCG2 (Q8TCG2 whole entry, looked up): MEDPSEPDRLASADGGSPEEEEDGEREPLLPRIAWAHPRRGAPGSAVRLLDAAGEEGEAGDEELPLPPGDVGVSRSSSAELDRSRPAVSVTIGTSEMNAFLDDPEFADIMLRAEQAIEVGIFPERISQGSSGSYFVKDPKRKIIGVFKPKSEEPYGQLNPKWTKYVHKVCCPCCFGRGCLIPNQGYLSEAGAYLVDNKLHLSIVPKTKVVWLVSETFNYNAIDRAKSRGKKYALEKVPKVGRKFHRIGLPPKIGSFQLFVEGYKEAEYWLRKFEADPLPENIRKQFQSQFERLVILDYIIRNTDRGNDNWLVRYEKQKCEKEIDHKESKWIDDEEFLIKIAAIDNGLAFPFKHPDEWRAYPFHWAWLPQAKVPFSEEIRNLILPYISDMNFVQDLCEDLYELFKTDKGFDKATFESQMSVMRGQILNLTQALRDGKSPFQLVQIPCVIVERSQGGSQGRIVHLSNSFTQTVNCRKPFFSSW
Sequence of UniProt P28065 (P28065 whole entry, looked up): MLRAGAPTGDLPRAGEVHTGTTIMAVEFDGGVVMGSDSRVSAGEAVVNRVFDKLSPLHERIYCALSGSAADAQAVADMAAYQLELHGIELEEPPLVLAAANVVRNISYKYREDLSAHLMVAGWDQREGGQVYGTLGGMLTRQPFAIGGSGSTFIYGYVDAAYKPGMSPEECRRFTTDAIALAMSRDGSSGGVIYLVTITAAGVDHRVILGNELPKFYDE
Sequence of UniProt O00329 (O00329 whole entry, looked up): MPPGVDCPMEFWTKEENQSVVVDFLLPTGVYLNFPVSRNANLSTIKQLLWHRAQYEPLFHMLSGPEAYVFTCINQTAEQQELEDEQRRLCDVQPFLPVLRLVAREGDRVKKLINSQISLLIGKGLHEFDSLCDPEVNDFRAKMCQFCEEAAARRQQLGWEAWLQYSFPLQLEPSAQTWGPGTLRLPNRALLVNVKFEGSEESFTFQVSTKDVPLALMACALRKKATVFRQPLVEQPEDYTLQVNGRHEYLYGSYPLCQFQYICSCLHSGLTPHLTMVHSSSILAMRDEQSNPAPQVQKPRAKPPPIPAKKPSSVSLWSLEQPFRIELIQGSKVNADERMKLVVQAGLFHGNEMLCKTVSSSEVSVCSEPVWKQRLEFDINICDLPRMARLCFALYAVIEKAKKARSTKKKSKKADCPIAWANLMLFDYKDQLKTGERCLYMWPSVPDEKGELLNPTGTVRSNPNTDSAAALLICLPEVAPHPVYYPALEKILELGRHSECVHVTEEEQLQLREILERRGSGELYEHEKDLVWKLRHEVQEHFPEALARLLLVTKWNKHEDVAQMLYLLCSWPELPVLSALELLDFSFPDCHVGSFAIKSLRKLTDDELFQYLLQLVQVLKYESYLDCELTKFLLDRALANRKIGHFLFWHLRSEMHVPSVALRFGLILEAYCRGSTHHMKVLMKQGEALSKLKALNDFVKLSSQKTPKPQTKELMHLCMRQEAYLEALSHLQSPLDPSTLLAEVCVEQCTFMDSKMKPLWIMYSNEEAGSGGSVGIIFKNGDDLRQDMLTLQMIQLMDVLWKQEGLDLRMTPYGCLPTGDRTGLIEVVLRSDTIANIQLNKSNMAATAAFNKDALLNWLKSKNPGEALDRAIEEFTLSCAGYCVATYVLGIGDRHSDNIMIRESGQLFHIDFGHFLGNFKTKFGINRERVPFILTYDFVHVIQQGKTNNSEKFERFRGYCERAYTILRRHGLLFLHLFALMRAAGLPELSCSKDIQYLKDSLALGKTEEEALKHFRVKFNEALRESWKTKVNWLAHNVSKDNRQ
Sequence of UniProt Q16822 (Q16822 whole entry, looked up): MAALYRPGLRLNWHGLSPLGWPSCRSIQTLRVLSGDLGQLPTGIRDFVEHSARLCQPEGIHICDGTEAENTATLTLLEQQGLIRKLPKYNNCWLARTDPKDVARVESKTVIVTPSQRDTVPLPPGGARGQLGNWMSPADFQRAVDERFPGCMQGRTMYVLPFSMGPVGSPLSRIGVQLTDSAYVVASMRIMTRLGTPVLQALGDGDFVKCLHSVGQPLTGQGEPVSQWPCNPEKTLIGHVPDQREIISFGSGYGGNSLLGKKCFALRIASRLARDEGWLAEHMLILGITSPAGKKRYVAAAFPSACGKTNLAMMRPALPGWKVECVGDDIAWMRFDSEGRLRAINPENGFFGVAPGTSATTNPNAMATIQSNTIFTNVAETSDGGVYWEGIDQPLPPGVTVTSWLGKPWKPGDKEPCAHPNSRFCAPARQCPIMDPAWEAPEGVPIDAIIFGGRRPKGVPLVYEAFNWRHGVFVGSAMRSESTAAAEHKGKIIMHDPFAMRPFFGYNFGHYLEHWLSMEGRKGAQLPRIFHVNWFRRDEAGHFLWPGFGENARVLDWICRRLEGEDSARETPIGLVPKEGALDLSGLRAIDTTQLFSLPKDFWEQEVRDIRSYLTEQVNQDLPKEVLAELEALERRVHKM
Sequence of UniProt Q13362 (Q13362 whole entry, looked up): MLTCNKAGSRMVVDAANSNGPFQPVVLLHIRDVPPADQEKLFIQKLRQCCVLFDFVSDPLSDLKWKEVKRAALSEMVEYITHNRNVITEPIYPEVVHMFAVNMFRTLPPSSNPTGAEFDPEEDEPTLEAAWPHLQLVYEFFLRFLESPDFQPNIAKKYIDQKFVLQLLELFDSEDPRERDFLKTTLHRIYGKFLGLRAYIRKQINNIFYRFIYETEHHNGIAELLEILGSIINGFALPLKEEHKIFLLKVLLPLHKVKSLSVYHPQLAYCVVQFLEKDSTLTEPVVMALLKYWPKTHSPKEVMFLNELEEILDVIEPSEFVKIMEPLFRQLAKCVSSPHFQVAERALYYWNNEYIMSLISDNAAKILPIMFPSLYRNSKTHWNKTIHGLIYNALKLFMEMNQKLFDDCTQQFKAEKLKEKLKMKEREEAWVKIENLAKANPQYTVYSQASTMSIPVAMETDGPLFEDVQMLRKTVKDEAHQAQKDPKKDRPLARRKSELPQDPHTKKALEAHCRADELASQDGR
Sequence of UniProt Q15121 (Q15121 whole entry, looked up): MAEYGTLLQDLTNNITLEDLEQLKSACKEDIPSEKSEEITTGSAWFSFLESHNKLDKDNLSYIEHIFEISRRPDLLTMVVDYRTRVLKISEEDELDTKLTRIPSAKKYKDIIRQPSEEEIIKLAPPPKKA

Row | Target | log2 fold change (IRAK-1-4 Inhibitor I) | log2 fold change (ibrutinib) | log2 fold change [1] | log2 fold change (ralimetinib) | log2 fold change [2] | log2 fold change [3] | log2 fold change [4] | log2 fold change (pinometostat) | log2 fold change [5] | log2 fold change [6]
1 | QRSL1 (UniProt Q9H0R6) | 0.016 | 0.023 | -0.025 | 0.001 | -0.071 | -0.231 (active) | -0.003 | -0.087 | 0.041 | 0.025
2 | PEA15 isoform 2 (UniProt Q15121) | 0.025 | -0.024 | 0.054 | 0.007 | -0.079 | -0.045 | -0.046 | -0.004 | 0.007 | 0.038
3 | PCLAF (UniProt Q15004) | 0.055 | 0.034 | -0.061 | -0.012 | 0.036 | 0.184 | 0.278 (active) | -0.012 | 0.139 | -0.088
4 | PATL1 (UniProt Q86TB9) | -0.026 | -0.173 | -0.312 | 0.079 | -0.024 | -0.298 | 0.033 | 0.143 | – | 0.038
5 | PRIM1 (UniProt P49642) | -0.066 | -0.035 | 0.007 | 0.048 | -0.079 | -0.319 (active) | 0.046 | 0.114 | 0.026 | -0.006
6 | PRKAB2 (UniProt O43741) | 0.003 | 0.054 | -0.115 | 0.223 | -0.117 | -0.028 | -0.175 | -0.065 | 0.032 | -0.053
7 | PRKAR1B (UniProt P31321) | 0.005 | 0.004 | -0.112 | 0.143 | -0.013 | -0.11 | 0.007 | 0.105 | -0.079 | -0.104
8 | POMP (UniProt Q9Y244) | 0.029 | -0.002 | -0.002 | -0.022 | -0.033 | 0.009 | -0.002 | -0.023 | 0.076 | -0.053
9 | PPID (UniProt Q08752) | -0.141 | -0.057 | -0.013 | 0.103 | -0.152 | -0.238 | 0.053 | 0.105 | -0.006 | 0.022
10 | PCK2 (UniProt Q16822) | -0.029 | 0.021 | -0.013 | -0.059 | -0.019 | 0.063 | 0.035 | -0.011 | -0.005 | 0.053
11 | PRKD3 (UniProt O94806) | 0.189 | 0.059 | -2.06 (active) | -0.089 | – | -0.129 | 0.06 | 0.266 | – | –
12 | PPP2R5E (UniProt Q16537) | -0.01 | -0.001 | -0.033 | -0.029 | -0.046 | -0.144 | 0.019 | 0.015 | 0.028 | 0.136
13 | PTDSS1 (UniProt P48651) | -0.146 | 0.118 | 0.021 | 0.029 | -0.023 | -0.585 (active) | 0.061 | 0.212 | 0.093 | 0.035
14 | PIGH (UniProt Q14442) | -0.207 | 0.022 | -0.004 | -0.017 | 0.023 | 0.014 | -0.004 | 0.139 | – | 0.096
15 | PTP4A2 (UniProt Q12974) | 0.019 | 0.16 | 0.065 | 0.051 | -0.051 | 0.035 | -0.157 | -0.044 | 0.191 | -0.164
16 | POLR2M (UniProt Q6EEV4) | -0.014 | -0.075 | -0.027 | – | -0.091 | 0.128 | – | 0.005 | 0.139 | 0.209
17 | QRICH1 (UniProt Q2TAL8) | -0.108 | -0.024 | 0.048 | 0.055 | -0.237 | -0.321 | 0.08 | 0.026 | 0.029 | -0.08
18 | PSMC4 (UniProt P43686) | -0.056 | -0.012 | 0.022 | 0.014 | 0.029 | 0.034 | -0.249 (active) | 0.025 | 0.02 | 0.016
19 | PCBP2 (UniProt F8VRH0) | 0.118 | 0.057 | -0.092 | – | -0.263 | 0.123 | – | 0.022 | 0.089 | -0.113
20 | PSMB9 (UniProt P28065) | 0.091 | 0.511 | 0.031 | – | -0.01 | 0.205 | – | 0.069 | – | –
21 | PI4K2B (UniProt Q8TCG2) | 0.035 | -0.004 | 0.042 | -0.04 | – | -0.131 | -0.017 | 0.053 | 0.135 | 0.003
22 | PIK3CD (UniProt O00329) | 0.005 | -0.137 | 0.237 | 0.032 | -0.391 | 0.104 | 0.116 | -0.024 | – | 0.259
23 | PPP2R5C isoform 5 (UniProt Q13362) | -0.023 | 0.041 | -0.059 | -0.044 | -0.072 | -0.061 | 0.031 | 0.011 | 0.005 | -0.018
24 | PGK2 (UniProt P07205) | 0.039 | -0.003 | 0.004 | -0.07 | 0.008 | – | 0.063 | -0.032 | 0.096 | -0.037
25 | PRPF38A (UniProt Q8NAV1) | 0.011 | -0.051 | -0.237 (active) | 0.03 | 0.012 | -0.029 | 0.005 | 0.027 | 0.045 | -0.014
